This passage reports morphology score and SARS-CoV-2 infection rate results from the supplement of paper PMC13380429.

In test [1] the test system is Vero E6 infected with SARS-CoV-2. As to the kind of experiment: morphology score (similarity to uninfected cells); higher = more like uninfected cells. As to conditions: 24 h.
Test [2] shares this test system. As to the kind of experiment: SARS-CoV-2 infection rate relative to infected DMSO; higher = more infection, active = 60 or less. Particulars: 24 h.

`Cc1noc(NS(=O)(=O)c2cccc3c(N(C)C)cccc23)c1C` (10 µM) came in with a morphology score in test [1] of 0.115. Moreover, the SARS-CoV-2 infection rate in test [2] is 95.5% (inactive).
In the same order, the values of `CO[C@H]1CC[C@@H](C(=O)c2ccc3nc4c(cc3c2)CCCO4)CC1` (10 µM) are 0.0672 and 104% (inactive).
In the same order, the values of `NCCNC(=O)c1ccc(Cl)cn1` [lazabemide] (10 µM) are 0.0341 and 106% (inactive).
The corresponding values for `CCNC(=O)C#Cc1ccc2c(C(=Nc3ccc(CN(C)C)cc3)c3ccccc3)c(O)[nH]c2c1` (0.833333 µM) are -0.154 and 99% (inactive).
Compound `O=C(O)C[C@H](O)C[C@H](O)/C=C/c1c(C2CC2)nc2ccccc2c1-c1ccc(F)cc1` [pitavastatin] (10 µM) came in with a morphology score in test [1] of -0.127. In addition, in test [2], the SARS-CoV-2 infection rate is 115% (inactive).
The corresponding values for `O=C(c1c2ccccc2cc2ccccc12)N1CCC(N2CCC[C@@H](C(=O)N3CCOCC3)C2)CC1` (10 µM) are 0.0309 and 93.5% (inactive).
Consider `C[N+]1(C)[C@@H]2C[C@@H](OC(=O)C(O)(c3cccs3)c3cccs3)C[C@H]1[C@@H]1O[C@@H]12` [tiotropium] (10 µM), for which the morphology score in test [1] is 0.0776. Besides, in test [2], the SARS-CoV-2 infection rate is 100% (inactive).
The corresponding values for `CCN(CC)C(C)C(=O)c1ccccc1` (centres undefined) [amfepramone] (10 µM) are 0.016 and 116% (inactive).
In the same order, the values of `CCN(CC)CCOc1ccc(Cc2ccccc2)cc1` (10 µM) are 0.39 and 71% (inactive).
The corresponding values for `CCCS(=O)(=O)Nc1ccc(F)c(C(=O)c2c[nH]c3ncc(Cl)cc23)c1F` (10 µM) are -0.0271 and 114% (inactive).
In test [1], `Cc1cc(OCCN2CCOCC2)nn1-c1ccc2ccccc2c1` (10 µM) gave a morphology score of 0.0539. The SARS-CoV-2 infection rate in test [2] was 99.5% (inactive).
The corresponding values for `NCC(CS(=O)(=O)O)c1ccc(Cl)cc1` (centres undefined) [saclofen] (10 µM) are 0.194 and 94.5% (inactive).
The corresponding values for `Cn1c(=O)[nH]c2ncn(C)c2c1=O` [paraxanthine] (10 µM) are 0.141 and 110% (inactive).
In the same order, the values of `CNCCCN1c2ccccc2CCc2ccccc21` [desipramine] (10 µM) are 0.212 and 81% (inactive).
As for `C=C1CC[C@@]2(O)[C@H]3Cc4ccc(O)c5c4[C@@]2(CCN3CC2CC2)[C@H]1O5` [nalmefene] (10 µM), in test [1], the morphology score was -0.0409. For the same compound, in test [2], the SARS-CoV-2 infection rate is 112% (inactive).
In turn, `CC(=O)N(C)c1cccc(-c2ccnc3c(C(=O)c4cccs4)cnn23)c1` [indiplon] (10 µM) had a morphology score in test [1] of -0.213. The SARS-CoV-2 infection rate in test [2] was 116% (inactive).
In the same order, the values of `CS(=O)(=O)c1ccc(-c2cc(Br)sc2-c2ccc(F)cc2)cc1` (10 µM) are 0.0351 and 104% (inactive).
With `N#C/C(=C\c1ccc(O)c(O)c1)C(=O)NCCCCc1ccccc1` (0.833333 µM), in test [1], the morphology score was 0.167. For the same compound, the SARS-CoV-2 infection rate in test [2] was 89.5% (inactive).
In the same order, the values of `CCCCCCCCCCCC(=O)N(CCO)CCO` [lauric-diethanolamide] (10 µM) are -0.121 and 108% (inactive).
The corresponding values for `CC(C)S(=O)(=O)NC[C@H](C)c1ccc(-c2ccc(CCNS(C)(=O)=O)cc2)cc1` [mibampator] (10 µM) are 0.146 and 93% (inactive).
The corresponding values for `CN1CCN(Cc2ccc(Nc3ncc(Cl)c(Nc4ccccc4S(=O)(=O)N(C)C)n3)cc2)CC1` (10 µM) are -0.145 and 120% (inactive).
Regarding `CCCNC(C)C(=O)Nc1ccccc1C` (centres undefined) [prilocaine] (10 µM), the morphology score in test [1] is -0.208. The SARS-CoV-2 infection rate in test [2] was 112% (inactive).
The corresponding values for `CN(C)CCOC(C)(c1ccccc1)c1ccccn1` (centres undefined) [doxylamine] (10 µM) are 0.112 and 96% (inactive).
The corresponding values for `Cc1ccc(Sc2cncc3sc(C(N)=O)cc23)cc1` (10 µM) are -0.153 and 114% (inactive).
For `CC1Oc2cc(cnc2N)-c2c(nn(C)c2C#N)CN(C)C(=O)c2ccc(F)cc21` (centres undefined) (0.833333 µM), the morphology score in test [1] amounted to 0.32. Moreover, the SARS-CoV-2 infection rate in test [2] is 81.5% (inactive).
In the same order, the values of `Nc1nc(/C(=C/CC(=O)O)C(=O)N[C@@H]2C(=O)N3C(C(=O)O)=CCS[C@H]23)cs1` [ceftibuten] (10 µM) are 0.161 and 103% (inactive).
The corresponding values for `O=C(NCc1ccc(OC(F)(F)F)cc1)C1c2ccccc2C(=O)N1C1CCOCC1` (centres undefined) (10 µM) are -0.0695 and 105% (inactive).
`CON(C)C(=O)[C@H](O)[C@H](Cc1ccccc1)NC(=O)c1cc2cc(Cl)ccc2[nH]1` (10 µM) showed a morphology score in test [1] of 0.109. Moreover, the SARS-CoV-2 infection rate in test [2] is 109% (inactive).
`C[C@]12CC[C@H](O)C[C@H]1CC[C@@H]1[C@@H]2CC[C@]2(C)[C@@H](C3=CC(=O)OC3)CC[C@]12O` [digitoxigenin] (0.833333 µM) yielded a morphology score in test [1] of -0.0679. The SARS-CoV-2 infection rate in test [2] was 108% (inactive).
The corresponding values for `CCC(CC)Nc1nc(C)c(-c2ccc(OC(F)(F)F)cc2OC)nc1OC` (10 µM) are 0.2 and 86.5% (inactive).
In the same order, the values of `CC1COc2c(N3CCN(C)CC3)c(F)cc3c(=O)c(C(=O)O)cn1c23` (centres undefined) [ofloxacin] (10 µM) are 0.0901 and 104% (inactive).
In the same order, the values of `CC(=O)OCC(=O)NCCCOc1cccc(CN2CCCCC2)c1` [roxatidine-acetate] (10 µM) are 0.0141 and 110% (inactive).
